Records with an inconclusive call do not appear. Calls of active or inactive are those of the source. Unless noted, calls follow the shape of the dose curve; as a rule, active = well fitted curve in the direction sought with a large enough effect in the repeat runs; inconclusive = weak or mixed curves; inactive = no such curve, though single readings can be large; an effect the other way counts as inactive or inconclusive.
Columns and labels:
[1] = qHTS assay to identify small molecule agonists of the androgen receptor (AR) signaling pathway in the presence of an antagonist - cell viability counter screen (AID 1259379);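 also: MDA-kb2 human breast cancer cells carrying an MMTV luciferase reporter; series mostly up to about 92 µM; nearly all actives have a fitted effect of over 25% in size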
In short: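 Each compound was tested at 15 concentrations on MDA-kb2 cells in the presence of 3.0uM nilutamide. Viability was measured by CellTiter-Fluor fluorescence after a 16 hr incubation at 37C in a CO2-free atmosphere.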

[2] = qHTS assay to identify small molecule agonists of the estrogen receptor beta (ER-beta) signaling pathway - cell viability counter screen (AID 1259380); also: nearly all actives have a fitted effect of over 30% in size
In short: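 Compounds dissolved in DMSO were pin-transferred onto ER-beta-UAS-bla HEK293T cells that had settled 6 hr, and exposure ran 16 hr at 37C. Following the reporter read, CellTiter-Glo luminescence after 30 min at room temperature indicated cytotoxicity.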

[3] = biological target: Androgen receptor (Homo sapiens) (UniProt P10275); experiment: qHTS assay to identify small molecule agonists of the androgen receptor (AR) signaling pathway in the presence of an antagonist (AID 1259381; calls by dose curve; also: nearly all actives have a fitted effect of over 15% in size; also: potency is read from the fitted curve at half-maximal effect)
Androgen receptor (Homo sapiens), sequence (P10275 whole entry, looked up): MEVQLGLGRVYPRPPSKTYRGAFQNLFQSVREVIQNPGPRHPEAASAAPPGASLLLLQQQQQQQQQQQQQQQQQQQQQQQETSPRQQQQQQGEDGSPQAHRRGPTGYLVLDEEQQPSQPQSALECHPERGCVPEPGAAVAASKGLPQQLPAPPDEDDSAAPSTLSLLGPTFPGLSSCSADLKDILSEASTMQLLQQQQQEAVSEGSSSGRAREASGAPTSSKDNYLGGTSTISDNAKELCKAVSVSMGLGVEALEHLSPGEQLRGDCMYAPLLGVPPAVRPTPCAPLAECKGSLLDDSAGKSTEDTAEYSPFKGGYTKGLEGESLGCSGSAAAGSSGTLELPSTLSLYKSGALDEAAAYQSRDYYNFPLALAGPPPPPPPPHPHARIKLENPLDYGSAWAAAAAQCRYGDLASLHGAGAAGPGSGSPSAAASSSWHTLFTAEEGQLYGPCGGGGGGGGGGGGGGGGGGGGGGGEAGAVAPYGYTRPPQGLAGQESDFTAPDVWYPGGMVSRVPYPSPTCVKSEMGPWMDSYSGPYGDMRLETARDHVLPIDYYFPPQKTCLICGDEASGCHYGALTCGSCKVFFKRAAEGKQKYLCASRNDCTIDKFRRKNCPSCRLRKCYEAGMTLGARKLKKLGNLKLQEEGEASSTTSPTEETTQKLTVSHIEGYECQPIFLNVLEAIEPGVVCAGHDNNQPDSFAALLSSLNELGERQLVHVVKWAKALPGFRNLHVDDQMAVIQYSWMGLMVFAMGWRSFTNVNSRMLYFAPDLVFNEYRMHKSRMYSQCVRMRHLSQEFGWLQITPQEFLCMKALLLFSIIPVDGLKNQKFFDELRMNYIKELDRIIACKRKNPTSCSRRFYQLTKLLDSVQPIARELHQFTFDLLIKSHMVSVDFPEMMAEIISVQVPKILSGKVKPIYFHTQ
In short: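 Plated MDA-kb2 cells (3,000/well) were pre-incubated 5hr, given nilutamide (3.0uM final) or buffer, then dosed with compounds in DMSO at 15 concentrations. Luciferase activity was quantified by luminescence after 16hr at 37C.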

[4] = qHTS assay to identify small molecule antagonists of the estrogen receptor beta (ER-beta) signaling pathway - cell viability counter screen (AID 1259382);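 also: HEK293T cells carrying ER-beta-UAS-bla reporter stimulated with estradiol; series mostly up to about 92 µM; nearly all actives have a fitted effect of over 55% in size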
In short: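 CellTiter-Glo ATP luminescence measured after the LiveBLAzer read in the same wells; ER-beta-UAS-bla HEK293T cells, 16 hr compound treatment with 1nM 17-beta-estradiol agonist at 37C, 5% CO2.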

[5] = biological target: Estrogen receptor (Homo sapiens) (UniProt P03372); experiment: qHTS assay to identify small molecule agonists of the estrogen receptor alpha (ER-alpha) signaling pathway in the presence of an antagonist (AID 1259383; calls by dose curve; also: top concentration of the series differs between compounds; nearly all actives have a fitted effect of over 15% in size)
Estrogen receptor (Homo sapiens), sequence (P03372 whole entry, looked up): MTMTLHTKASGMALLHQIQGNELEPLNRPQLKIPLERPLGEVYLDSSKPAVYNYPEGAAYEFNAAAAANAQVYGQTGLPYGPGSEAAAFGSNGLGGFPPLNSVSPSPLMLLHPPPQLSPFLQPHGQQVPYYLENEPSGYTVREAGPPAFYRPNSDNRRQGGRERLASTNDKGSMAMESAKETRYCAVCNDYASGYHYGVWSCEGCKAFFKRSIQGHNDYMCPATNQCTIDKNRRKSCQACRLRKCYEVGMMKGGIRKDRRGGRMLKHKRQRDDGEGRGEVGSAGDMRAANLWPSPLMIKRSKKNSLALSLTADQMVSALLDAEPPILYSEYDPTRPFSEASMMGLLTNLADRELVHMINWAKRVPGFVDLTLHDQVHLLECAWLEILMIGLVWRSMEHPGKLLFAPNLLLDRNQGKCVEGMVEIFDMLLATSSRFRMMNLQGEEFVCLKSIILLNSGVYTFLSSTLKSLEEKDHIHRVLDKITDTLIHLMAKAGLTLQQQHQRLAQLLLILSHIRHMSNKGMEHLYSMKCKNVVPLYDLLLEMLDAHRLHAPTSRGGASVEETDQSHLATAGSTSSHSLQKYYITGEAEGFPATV
In short: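 Luminescent ERE-luciferase reporter, VM7Luc4E2 cells (endogenous ER-alpha); 10.0nM ICI-182,780 final; 15-point compound titration; 22hr at 37C; ONE-Glo, 30min RT.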

[6] = qHTS assay to identify small molecule agonists or antagonists of the thyroid stimulating hormone receptor (TSHR) signaling pathway - wild type cell line counter screen (AID 1259384; calls by dose curve)
In short: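 Wild-type Hek293 cells, 800/well, 18 h at 37C, then compound with Ro20-1724 for 30 min RT. cAMP by HTRF (cAMP-d2/anti-cAMP cryptate), 1 h RT, fluorescence read. 15 concentrations, triplicates.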

[7] = biological target: Thyrotropin receptor (Homo sapiens) (UniProt P16473); experiment: qHTS assay to identify small molecule antagonists of the thyroid stimulating hormone receptor (TSHR) signaling pathway (AID 1259385; calls by dose curve; also: nearly all actives have a fitted effect of over 20% in size)
Thyrotropin receptor (Homo sapiens), sequence (P16473 whole entry, looked up): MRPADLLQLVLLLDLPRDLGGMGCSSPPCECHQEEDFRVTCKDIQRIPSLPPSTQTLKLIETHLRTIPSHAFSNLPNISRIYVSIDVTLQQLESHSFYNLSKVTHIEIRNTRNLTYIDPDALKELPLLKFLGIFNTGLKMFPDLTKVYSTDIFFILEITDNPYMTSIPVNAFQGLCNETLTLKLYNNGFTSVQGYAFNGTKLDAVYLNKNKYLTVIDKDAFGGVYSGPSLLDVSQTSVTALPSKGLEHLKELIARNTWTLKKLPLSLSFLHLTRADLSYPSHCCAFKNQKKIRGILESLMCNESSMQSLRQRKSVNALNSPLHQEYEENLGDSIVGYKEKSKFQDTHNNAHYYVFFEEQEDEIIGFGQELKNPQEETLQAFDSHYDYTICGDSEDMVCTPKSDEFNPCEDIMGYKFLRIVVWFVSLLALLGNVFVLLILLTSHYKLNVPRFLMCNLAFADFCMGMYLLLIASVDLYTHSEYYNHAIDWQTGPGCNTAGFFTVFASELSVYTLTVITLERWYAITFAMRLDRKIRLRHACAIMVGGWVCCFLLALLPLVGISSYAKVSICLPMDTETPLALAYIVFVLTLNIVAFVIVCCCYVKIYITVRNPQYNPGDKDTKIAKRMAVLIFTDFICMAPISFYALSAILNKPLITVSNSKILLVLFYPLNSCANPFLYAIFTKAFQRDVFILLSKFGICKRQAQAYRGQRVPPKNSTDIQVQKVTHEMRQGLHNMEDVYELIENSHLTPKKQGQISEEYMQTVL
In short: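 TSHR-HEK293 cells (800/well) plated 18 h, then compounds with Ro20-1724 and TSH at 1.5 ng/mL final, 30 min at room temperature. cAMP quantified by HTRF (cAMP-d2/anti-cAMP-cryptate, 1 h); 15 concentrations in triplicate.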

[8] = qHTS assay to identify small molecule agonists of the estrogen receptor alpha (ER-alpha) signaling pathway in the presence of an antagonist - cell viability counter screen (AID 1259386);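 also: series mostly up to about 92 µM; cells exposed to compounds for 22 h at 37 °C before the viability read; nearly all actives have a fitted effect of over 30% in size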
In short: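 Using estrogen-depleted VM7Luc4E2 cells, the 15-concentration compound series was applied together with 10.0nM ICI-182,780 and incubated 22hr at 37C/5% CO2. Cell viability was then scored by CellTiter-Fluor.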

[9] = biological target: Progesterone receptor (Homo sapiens) (UniProt P06401); experiment: qHTS assay to identify small molecule agonists of the progesterone receptor (PR) signaling pathway (AID 1346784; calls by dose curve; also: nearly all actives have a fitted effect of over 30% in size)
Progesterone receptor (Homo sapiens), sequence (P06401 whole entry, looked up): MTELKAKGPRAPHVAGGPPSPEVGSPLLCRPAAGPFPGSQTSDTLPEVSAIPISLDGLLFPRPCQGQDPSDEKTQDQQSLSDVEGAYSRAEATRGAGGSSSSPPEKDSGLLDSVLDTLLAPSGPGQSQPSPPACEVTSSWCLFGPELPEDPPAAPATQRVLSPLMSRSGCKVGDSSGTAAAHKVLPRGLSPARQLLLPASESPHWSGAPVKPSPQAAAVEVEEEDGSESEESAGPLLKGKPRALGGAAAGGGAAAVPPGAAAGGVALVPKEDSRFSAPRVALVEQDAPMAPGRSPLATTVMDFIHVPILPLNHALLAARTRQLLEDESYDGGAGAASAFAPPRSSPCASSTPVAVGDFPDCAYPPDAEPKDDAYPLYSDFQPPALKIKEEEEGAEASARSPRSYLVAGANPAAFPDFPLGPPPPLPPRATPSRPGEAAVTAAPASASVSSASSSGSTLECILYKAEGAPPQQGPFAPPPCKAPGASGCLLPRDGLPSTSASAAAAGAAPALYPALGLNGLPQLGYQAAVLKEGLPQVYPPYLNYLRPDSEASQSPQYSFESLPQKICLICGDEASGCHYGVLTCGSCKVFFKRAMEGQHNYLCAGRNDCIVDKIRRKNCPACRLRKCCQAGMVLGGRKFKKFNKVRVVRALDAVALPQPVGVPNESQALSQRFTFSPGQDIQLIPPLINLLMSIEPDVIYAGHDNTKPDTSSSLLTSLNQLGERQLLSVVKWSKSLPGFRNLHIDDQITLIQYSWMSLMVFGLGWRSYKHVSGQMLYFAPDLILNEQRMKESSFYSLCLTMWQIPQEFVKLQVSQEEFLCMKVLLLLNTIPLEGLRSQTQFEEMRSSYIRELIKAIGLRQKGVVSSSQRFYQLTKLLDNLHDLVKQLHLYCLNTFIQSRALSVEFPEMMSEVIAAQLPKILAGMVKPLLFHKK
In short: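 Agonist qHTS: compounds pinned onto 3,000 PR-UAS-bla HEK 293T cells per well in charcoal-stripped serum medium, 16hr at 37C, then beta-lactamase activity measured by LiveBLAzer FRET fluorescence after 2 hours at room temperature.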

[10] = biological target: Progesterone receptor (Homo sapiens) (UniProt P06401); experiment: qHTS assay to identify small molecule antagonists of the progesterone receptor (PR) signaling pathway (AID 1346795; active = well fitted inhibition curve with a large enough effect in the signal ratio in the repeat runs, not every such curve was filed as active; the % refers to the signal ratio)
In short: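 Antagonist mode with agonist R5020 at 1 nM final and 16 hr incubation at 37C. Reporter was beta-lactamase driven by UAS in HEK293T (PR-UAS-bla), 2% charcoal-stripped serum; signal from LiveBLAzer FRET substrate, 2 hr at room temperature.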

[11] = qHTS assay to identify small molecule antagonists of the progesterone receptor (PR) signaling pathway - cell viability counter screen (AID 1346798); also: series mostly up to about 92 µM; nearly all actives have a fitted effect of over 50% in size
In short: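 Cytotoxicity read as CellTiter-Glo luminescence (30 min, room temperature) in the same wells as the beta-lactamase readout. HEK293T PR-UAS-bla cells in charcoal-stripped 2% FBS received compound and R5020, then 16 h at 37C, 5% CO2.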

[12] = qHTS assay to identify small molecule agonists of the progesterone receptor (PR) signaling pathway - cell viability counter screen (AID 1346799; calls by dose curve; also: nearly all actives have a fitted effect of over 45% in size)
In short: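 Cytotoxicity measured by CellTiter-Glo luminescence (30 min, RT) in the same wells as the PR beta-lactamase agonist read. Those HEK293T cells had 16 h compound treatment at 37 C in 2% charcoal-stripped FBS medium.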

[13] = qHTS assay to identify small molecule agonists of the TGF-beta/Smad signaling pathway - cell viability counter screen (AID 1346829); also: top concentration of the series differs between compounds; nearly all actives have a fitted effect of over 45% in size
In short: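 Tox21 qHTS format: SBE-bla HEK 293T cells treated with DMSO-dissolved compounds for 5 hr; CellTiter-Glo luminescence after 30 min at room temperature.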

[14] = qHTS assay to identify small molecule agonists of the TGF-beta/Smad signaling pathway (AID 1346859; active = well fitted activation curve with a large enough effect in the signal ratio in the repeat runs, not every such curve was filed as active; the % refers to the signal ratio; also: series mostly up to about 77 µM)
In short: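 Fluorescence (ex 405 nm; em 460 and 530 nm) was read 2 h after LiveBLAzer FRET substrate at RT. The preceding compound treatment of overnight-plated SBE-bla HEK293T cells lasted 5 h at 37 C.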

[15] = Human pregnane X receptor (PXR) small molecule agonists, qHTS cell viability counter screen (AID 1346977); also: nearly all actives have a fitted effect of over 50% in size
In short: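 Same-well viability read: CellTiter-Fluor added after 23 hr compound exposure, fluorescence measured 1 hr later. Cells were PXR-Luc HepG2 seeded at 2,000/well in 5% charcoal-stripped FBS medium, rested 5 hr before dosing at 37 C.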

[16] = qHTS assay to identify small molecule antagonists of the TGF-beta/Smad signaling pathway - cell viability counter screen (AID 1346824); also: nearly all actives have a fitted effect of over 50% in size
In short: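 SBE-bla HEK 293T cells, incubated overnight, then compound plus 0.25 ng/mL TGF-beta1 (stock added) for 5 hr at 37 C. Viability was read in the same wells by CellTiter-Glo luminescence after 30 min at room temperature.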

[17] = biological target: Thyrotropin-releasing hormone receptor (Homo sapiens) (UniProt P34981); experiment: qHTS assay to identify small molecule antagonists of the thyrotropin-releasing hormone receptor (TRHR) signaling pathway (AID 1346877; active = well fitted inhibition curve with a large enough effect in the repeat runs, not every such curve was filed as active; also: series mostly up to about 51 µM)
Thyrotropin-releasing hormone receptor (Homo sapiens), sequence (P34981 whole entry, looked up): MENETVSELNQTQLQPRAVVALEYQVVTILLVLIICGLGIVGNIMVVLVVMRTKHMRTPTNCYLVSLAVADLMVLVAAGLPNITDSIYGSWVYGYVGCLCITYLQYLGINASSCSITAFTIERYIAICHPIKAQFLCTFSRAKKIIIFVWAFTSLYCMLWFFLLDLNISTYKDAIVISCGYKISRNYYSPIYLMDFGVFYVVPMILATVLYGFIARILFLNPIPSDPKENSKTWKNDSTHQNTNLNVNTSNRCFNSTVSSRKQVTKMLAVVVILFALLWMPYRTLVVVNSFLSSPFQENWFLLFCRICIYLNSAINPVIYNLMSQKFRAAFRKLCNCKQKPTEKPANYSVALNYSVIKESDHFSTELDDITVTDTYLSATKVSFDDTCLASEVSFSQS
In short: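 Calcium signal in dye-loaded TRHR/HEK293 cells; compounds added 5 min before TRH (1 nM final); fluorescence monitored 3 min at 1 s steps.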

[18] = biological target: Thyrotropin-releasing hormone receptor (Homo sapiens) (UniProt P34981); experiment: qHTS assay to identify small molecule agonists of the thyrotropin-releasing hormone receptor (TRHR) signaling pathway (AID 1346891; calls by dose curve; also: series mostly up to about 58 µM)
In short: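 Agonist-mode intracellular calcium readout: kinetic fluorescence over 3 min at 1 s intervals after compound addition to TRHR-HEK293 cells (18 h seeded, 2 h dye-loaded at 37 C). Fifteen concentrations, triplicates.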

[19] = biological target: Estrogen receptor beta (Homo sapiens) (UniProt Q92731); experiment: qHTS assay to identify small molecule agonists of the estrogen receptor beta (ER-beta) signaling pathway (AID 1259377; active = well fitted activation curve with a large enough effect in the signal ratio in the repeat runs, not every such curve was filed as active; the % refers to the signal ratio)
Estrogen receptor beta (Homo sapiens), sequence (Q92731 whole entry, looked up): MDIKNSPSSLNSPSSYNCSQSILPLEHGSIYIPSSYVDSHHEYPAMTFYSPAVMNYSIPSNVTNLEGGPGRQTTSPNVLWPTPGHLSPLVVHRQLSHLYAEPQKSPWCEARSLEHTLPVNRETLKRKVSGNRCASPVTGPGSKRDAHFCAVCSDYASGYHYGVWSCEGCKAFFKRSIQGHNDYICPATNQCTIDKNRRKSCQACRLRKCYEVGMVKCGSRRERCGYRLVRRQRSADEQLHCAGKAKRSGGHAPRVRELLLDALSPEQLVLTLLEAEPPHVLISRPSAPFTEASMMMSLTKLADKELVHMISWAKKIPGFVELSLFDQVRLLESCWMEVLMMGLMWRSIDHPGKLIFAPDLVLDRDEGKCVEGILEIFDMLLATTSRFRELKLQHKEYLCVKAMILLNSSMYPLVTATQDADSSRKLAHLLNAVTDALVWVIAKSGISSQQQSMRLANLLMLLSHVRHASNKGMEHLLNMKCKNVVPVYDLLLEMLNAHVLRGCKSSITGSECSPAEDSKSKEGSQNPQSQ
In short: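 Ratiometric beta-lactamase FRET read-out came after 2 h substrate loading at room temperature. It followed 16 h compound treatment at 37C of GripTite HEK293T cells carrying a UAS-bla reporter, plated in 2% charcoal-stripped FBS medium.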
% is scaled to controls: 0 for no effect and ±100 for the full control effect.

O=S(=O)(O)c1cccc(S(=O)(=O)O)c1
inactive: Potency [1] | Potency [2] | Potency [3] | outcome [4] | outcome [5] | outcome [6] | outcome [7] | Potency [8] | Potency [9] | Potency [10] | Potency [11] | Potency [12] | outcome [13] | outcome [14] | Potency [15]

CC(=O)N[C@H]1[C@H]([C@H](O)[C@H](O)CO)OC(C(=O)O)=C[C@@H]1N=C(N)N
inactive: Potency [1] | Potency [2] | Potency [3] | outcome [4] | outcome [5] | outcome [6] | outcome [7] | Potency [8] | Potency [9] | Potency [10] | Potency [12] | outcome [16] | outcome [13] | outcome [14] | outcome [17] | Potency [18] | Potency [15]

CN1CCN(c2cc3c(nn2)Oc2ccccc2N3C)CC1
inactive: activation [19] 7.81% [at 19 µM] | activity change, negative = cytotoxicity [1] 0.723% [at 19 µM] | activity change, negative = cytotoxicity [2] 2.64% [at 19 µM] | activity change, negative = cytotoxicity [4] -0.299% [at 19 µM] | cAMP activity change [6] -3.2% [at 18.9 µM] | activity change, negative = cytotoxicity [8] -4.4% [at 19 µM] | activation [9] 0.134% [at 19 µM] | activity change, negative = inhibition [10] 15.6% [at 18.9 µM] | activity change, negative = cytotoxicity [11] -18% [at 18.9 µM] | activity change, negative = cytotoxicity [12] -4.66% [at 19 µM] | activity change, negative = cytotoxicity [13] 19.9% [at 15.8 µM] | activation [14] 3.68% [at 15.8 µM] | activity change, negative = cytotoxicity [15] 8.08% [at 19 µM]

CC(C)(C)c1ccc(-c2ccc(C(C)(C)C)cc2)cc1
inactive: Potency [19] | Potency [1] | Potency [2] | Potency [3] | outcome [4] | outcome [5] | outcome [6] | Potency [8] | Potency [9] | Potency [10] | Potency [11] | Potency [12] | outcome [16] | outcome [13] | outcome [14] | outcome [17] | Potency [18] | Potency [15]

C[C@@H]1C[C@H]2[C@@H]3C[C@H](F)C4=CC(=O)C(Cl)=C[C@]4(C)[C@@]3(F)[C@@H](O)C[C@]2(C)[C@@]1(O)C(=O)CO
inactive: Potency [1] | Potency [2] | outcome [4] | outcome [5] | outcome [6] | outcome [7] | Potency [8] | Potency [11] | outcome [13] | outcome [14] | Potency [15]
active: Potency [3] 4.7 nM

CCCCS(=O)(=O)N[C@@H](Cc1ccc(OCCCCC2CCNCC2)cc1)C(=O)O
inactive: Potency [1] | Potency [2] | Potency [3] | outcome [4] | outcome [5] | outcome [6] | outcome [7] | Potency [8] | Potency [9] | Potency [10] | Potency [11] | Potency [12] | outcome [16] | outcome [13] | outcome [14] | Potency [18] | Potency [15]

O=C(O)c1cn(C2CC2)c2cc(N3CCNCC3)c(F)cc2c1=O
inactive: Potency [19] | Potency [1] | Potency [2] | outcome [4] | outcome [5] | outcome [6] | outcome [7] | Potency [8] | Potency [9] | Potency [10] | Potency [11] | Potency [12] | outcome [16] | outcome [13] | outcome [14] | Potency [15]

COc1cc(C(=O)NCc2ccc(OCCN(C)C)cc2)cc(OC)c1OC
inactive: Potency [1] | Potency [2] | outcome [4] | outcome [5] | outcome [6] | outcome [7] | Potency [8] | Potency [9] | Potency [10] | Potency [11] | Potency [12] | outcome [16] | outcome [13] | outcome [14] | outcome [17] | Potency [18] | Potency [15]

Reference: PubChem BioAssay (Tox21)
